# Assay results: ChEMBL document CHEMBL3988442, “University of Dundee, Small-Polar-MMV Screening Library” (2021)
# The campaign covered roughly 48,000 compounds. About 13,000 (27%) showed an effect of 50% or more. This is one part of the list.
# Test system: Wolbachia pipientis
# Assay: Anti-Wolbachia Cell-Based Screen
# Type: functional
# Parameters: scale not given: in the data most compounds retested in dose-response had high values
# Settings: 5 µM
row,Structure (SMILES),Percent Effect [%]
1,Cc1ccc(CN2CC[C@H]3OCC[C@@H](C(=O)NCC4CC4)[C@@H]3C2)s1.O=C(O)C(F)(F)F,-8.513
2,CCN(CC)Cc1ccccc1NC(=O)N(C)Cc1ccc(OC)cc1,-34.67
3,Cc1cc(C)n2nc(CC(=O)N3CC[C@H]4NCCC[C@]4(CO)C3)nc2n1,5.114
4,O=C(O)C(F)(F)F.O=C(c1ccsc1)N1C[C@H]2CN(Cc3cccnc3)C(=O)[C@H]2C1,-7.854
5,CCn1ncc2c1C(COCC1CC1)N(Cc1c(C)noc1C)CC2.O=C(O)C(F)(F)F.O=C(O)C(F)(F)F (stereo not drawn),-2.948
6,O=C([C@@H]1Cc2[nH]cnc2CN1CC1CC1)N1CCCC1,2.393
7,O=C1NCCO[C@H]2CN(C(=O)Cc3cccs3)CC[C@@H]12,-57.9
8,O=C1COc2ccc(S(=O)(=O)NCC3CCCO3)c3c2N1CCC3 (stereo not drawn),-4.147
9,Cc1cc(C(=O)N2CC[C@H]3[C@H]2CCN3S(C)(=O)=O)c(C)o1,109.3
10,CC(=O)NCCc1nc(C(C)C)nn1-c1ccncc1C,-7.062
11,O=C(NCCC1=CCCCC1)c1ccc(-n2cccc2)nc1,122.4
12,Cc1ccc(N2CC[C@]3(O)CCN(CCN4CCCC4=O)C[C@@H]3C2)nn1,-23.37
13,CC(C)(NCC(=O)NCC1CC1)c1ccc2c(c1)OCCO2,87.25
14,CC(NC(=O)OC(C)(C)C)c1nnc(S(=O)(=O)Cc2ccc(Cl)cc2)o1 (stereo not drawn),137.4
15,Cc1ccc(O)c(CN2CCn3nc(C(=O)N4CCCC4)cc3C2)n1,-10.87
16,Cc1nc(CN2CCCN(CCOc3cccc(C#N)c3)CC2)no1,11.38
17,Cc1ccc(NC2CCN(C(=O)c3c(C)noc3C)CC2)nn1,4.919
18,Cc1ccc(C(C(=O)NCCN2CCC(CO)CC2)N(C)C)cc1 (stereo not drawn),0.4619
19,Cc1cnc(N2CCCOC(CN3CCCCC3)C2)nc1 (stereo not drawn),-5.032
20,Cn1cc(Br)c(=O)c(NS(=O)(=O)c2ccc(F)cc2)c1,-3.18
21,O=C1O[C@@H]2CN(Cc3cccc(O)c3)C[C@@H]2N1CCCN1CCOCC1,15.85
22,CC(C)n1cnc2c1C(C(=O)NCCO)N(Cc1ccccc1)CC2.O=C(O)C(F)(F)F (stereo not drawn),2.168

row,Structure (SMILES),Percent Effect [%]
1,CN(C)C(C(=O)NC1(CO)CCCC1)c1ccc(F)cc1 (stereo not drawn),-4.7
2,c1cncc(CN2CCC(NCCc3ccc4c(c3)OCO4)CC2)c1,3.399
3,CC(C)N(CCNC(=O)N1CCCC(N(C)C)C1)C1CC1 (stereo not drawn),3.264
4,CC(=O)Nc1ccc(OCc2noc(C(=O)N3CCCCC3)n2)cc1,122.5
5,CC(c1ccc(Cl)cc1)N1CCN(CCCS(C)(=O)=O)CC1 (stereo not drawn),-1.134
6,c1cncc(O[C@H]2COCCN(Cc3c[nH]c4ccccc34)C2)c1,0.3938
7,CN(C)Cc1nnc(C2CCN(C(=O)CCc3cccs3)CC2)n1C,-18.7
8,CC(C)(C)c1noc(CCCC(=O)N2CCNC(=O)CC2)n1,-18.62
9,Cn1ccnc1CN1CCCN(C(=O)c2ccc3[nH]cnc3c2)CC1,100.5
10,Cc1ccc(C)c(NC(=O)N2CCC3(CC2)NC(=O)CC3C(=O)O)c1 (stereo not drawn),-4.672
11,Cn1cc(-c2nnc3sc(C4CC4)nn23)cn1,89.59
12,COCC1c2nnn(C)c2CCN1C(=O)CCc1cccc(OC)c1 (stereo not drawn),104.7
13,CC(C)(C)n1ncc(NCCc2ccccc2C(F)(F)F)c(Cl)c1=O,139.1
14,O=C1NCC2(CCN(C(=O)c3ccc4c(c3)CCCO4)CC2)O1,9.067
15,COc1cc(CNC(=O)c2c(C)noc2C(C)C)ccn1,8.071
16,CC(C)n1nc(CN2CCCC2=O)c2c1CN(C(=O)c1ccno1)C2,92.04
17,O=C(CSC1=NS(=O)(=O)c2cc(F)ccc2N1)Nc1cccc(Cl)c1,1.822
18,Cc1cccnc1N1CCC(c2nccn2Cc2cscn2)CC1,-9.317
19,O=C(O)C(F)(F)F.O=C([C@@H]1CC[C@@H]2[C@@H](CCN2Cc2cccs2)O1)N1CCCCO1,-2.602
20,Cc1cc(CNC2CCCN(c3cccnn3)C2)no1 (stereo not drawn),3.501
21,O=C(NCC(O)c1ccccc1C(F)(F)F)c1cccnc1 (stereo not drawn),-5.174
22,Cc1nc(C2CCCN2Cc2ccc(S(=O)(=O)N(C)C)o2)no1 (stereo not drawn),115.8

row,Structure (SMILES),Percent Effect [%]
1,O=C(Cc1cccs1)N1CCc2nnc(COc3cncnc3)n2CC1,-9.187
2,Cc1ccc(-c2nc(CN(Cc3ccco3)C3CCS(=O)(=O)C3)cs2)o1 (stereo not drawn),9.055
3,Cc1nccn1C1CCCN(C(=O)c2ccnc(-n3ccnc3)c2)C1 (stereo not drawn),102.3
4,O=C(NC1CCN(c2nccs2)CC1)c1cccs1,-6.975
5,Cn1cccc1C(=O)NCc1cn2c(n1)CN(C(=O)c1ccsc1)CC2,7.383
6,CC(C)NC(=O)NC(C)c1ccc(-c2ccncc2)cc1 (stereo not drawn),-5.821
7,CC[C@@H](NC(C)=O)C(=O)NCc1cccnc1Oc1ccccc1OC,5.567
8,CC(Oc1ccc(OCc2ncc(C(C)C)o2)cc1)C(N)=O (stereo not drawn),3.924
9,CCS(=O)(=O)c1ccc(CNc2c(Cl)cccc2C#N)cc1,-6.207
10,O=C1CN(CCCNC(=O)Nc2ccccn2)CCN1,3.817
11,CCn1cc(NC(=O)C2CCN(CC(=O)NCC(C)C)CC2)cn1,118.6
12,COC(=O)NCCC(=O)NCC1(c2cccc(Cl)c2)CC1,6.503
13,CCc1c(C)nc(C)nc1N1C[C@@H](CN(CC)CCO)[C@@H](CO)C1,6.908
14,COc1ccc(F)cc1Cn1nc(C(N)=O)ccc1=O,1.725
15,CCn1cnnc1CN(C)c1nccc(C2CCCC2)n1,-5.507
16,OC(CN1CCN(CC2CC2)CC1)c1ccc(Br)cc1 (stereo not drawn),16.18
17,CCC(CNC1CCN(C(C)=O)CC1)Oc1ccccc1Cl (stereo not drawn),3.786
18,CCS(=O)(=O)CCn1ccc(NC(=O)CCc2cccc(C)c2)n1,-1.723
19,CN(C)C(=O)N1CCc2c(nnn2C)C1COCC1CC1 (stereo not drawn),-5.702
20,CN(C)c1nc2c(c(=O)[nH]1)CCN(C(=O)c1c[nH]c(=O)c(Cl)c1)C2,24.13
21,Cc1ccccc1C(CC(=O)N1CCc2sccc2C1)NC(N)=O (stereo not drawn),98.58
22,O=C(O)C1(Oc2ccc(Cl)cc2)CCN(C2CCOCC2)CC1,109.8

row,Structure (SMILES),Percent Effect [%]
1,O=C1CCCN1Cc1ncn2c1CN(C(=O)Cc1ccccc1)CCC2,99.41
2,CCn1c(CN2CCCC2)nnc1C1CCN(S(=O)(=O)CC)CC1,6.34
3,CCC1CN(CCC(=O)N(C)C)CCN1CCOC (stereo not drawn),-4.079
4,COc1cc(C(=O)N(C)C(C)Cc2cc(C)ccn2)ccn1 (stereo not drawn),-2.709
5,COCC(=O)N1CCCn2c(CN3CCCC3=O)nnc2C1,88.29
6,CN(Cc1ccco1)C1CCC12CCN(C(=O)c1ccnnc1)CC2.O=C(O)C(F)(F)F (stereo not drawn),-20.01
7,CCC(=O)N1CCCCC1c1nc(O)c2c(n1)CN(S(C)(=O)=O)CC2 (stereo not drawn),103.7
8,Cc1noc(C)c1CC(=O)N1CCCN(C)c2ccc(Cl)cc21,108.2
9,COc1c(C2CCCN2c2ncnc3sccc23)c(C)nn1C (stereo not drawn),-10.8
10,CCN(Cc1cccc2c1OCO2)C(=O)Nc1cn[nH]c1,109.5
11,COc1cc(CN(C)C(=O)NCCNC(=O)C2CC2)ccc1SC,6.493
12,COc1ccc(S(=O)(=O)NCCCc2nnc3nc(C)cc(C)n23)cc1,128.4
13,Cc1nn(C(C)C)c(C)c1NC(=O)c1ccncc1,7.79
14,CC(C)c1cc(C(=O)NCCn2nnc3ccccc32)no1,-3.58
15,NC(=O)c1cc2c(nc1-c1ccc3c(c1)OCCO3)CCC2,-8.871
16,CCn1ccnc1CN1CCN(CC(O)c2ccccc2)CC1 (stereo not drawn),-0.4709
17,COC1CN(C(=O)Cc2cccs2)CCC(=O)N(C)c2ccccc21 (stereo not drawn),113.3
18,CN(Cc1noc(C2CC2)n1)CC1CCN(CCO)CC1,15.04
19,CSC(C)C(=O)NCCC(=O)N1CCN(c2ccccn2)CC1 (stereo not drawn),112.5
20,Cn1cnc(S(=O)(=O)NCC2(O)CCc3ccccc32)c1 (stereo not drawn),-54.8
21,N#CCCN(CC1CCOC1)S(=O)(=O)c1c(F)cccc1Cl (stereo not drawn),4.348
22,C1CC(NCc2nnc(C3CC3)o2)CN(Cc2noc(C3CC3)n2)C1 (stereo not drawn),132.9

row,Structure (SMILES),Percent Effect [%]
1,CCn1cc(CN2CCC(C3CCN(C)CC3)CC2)cc1C#N,8.542
2,CCc1nsc(N2CCCN(C(=O)c3ccsc3)CC2)n1,9.27
3,Cn1cc(CN2CC[C@H]3O[C@@H](C(=O)NC4CC4)CC[C@H]32)cn1.O=C(O)C(F)(F)F.O=C(O)C(F)(F)F,2.978
4,CS(=O)(=O)CC(=O)N1C[C@@H]2CN(Cc3ccoc3)CCO[C@@H]2C1,-2.254
5,CO[C@H]1CN(C(=O)c2cccnc2)[C@@H]2CCCO[C@H]12.O=C(O)C(F)(F)F,121
6,CCc1nc(CN(C)C(=O)C2CCC(=O)N(CC3CCCCC3)C2)no1 (stereo not drawn),-15.94
7,CC(=O)N1CCCC1c1nc(C)no1 (stereo not drawn),122.1
8,Cc1n[nH]c(C)c1NC(=O)CN1CCCC1c1noc(C(C)C)n1 (stereo not drawn),106.9
9,COCCNC(=O)c1cc(F)ccc1NS(C)(=O)=O,-6.492
10,Cc1cc(F)ccc1CN1CCC(O)(CN2CCCCC2)C1 (stereo not drawn),-5.371
11,CN(C)C(=O)COc1ccccc1CN1CCOC2(CCCC2)C1,35.78
12,CC(=O)N1CC[C@@H]2CN(Cc3cccc(Cl)c3)S(=O)(=O)[C@@H]2CC1,-7.404
13,CCOCC(=O)NCC(C)(O)c1cc(C)oc1C (stereo not drawn),5.951
14,CC(C(=O)Nc1ccnn1C(C)C)N1CCN(Cc2ccon2)CC1 (stereo not drawn),9.174
15,Cc1ccc(CN2Cc3nnn(C)c3C(COCc3ccccn3)C2)s1.O=C(O)C(F)(F)F.O=C(O)C(F)(F)F (stereo not drawn),95.33
16,O=C(O)C(F)(F)F.O=C(O)C(F)(F)F.O=C(O)C(F)(F)F.c1coc(CN2CCOC3(COCCN(Cc4ccncc4)C3)C2)c1 (stereo not drawn),-11.91
17,CN(C)C(=O)N1CCC(C2C(=O)Nc3ccccc32)CC1 (stereo not drawn),-38.16
18,COc1ccccc1C1CNC(=O)c2nc(-c3cnn(C)c3)[nH]c2C1 (stereo not drawn),-3.18
19,COc1ccc(CN2CCCC(N3CCCC3)C2)cc1Cn1cncn1 (stereo not drawn),15.57
20,O=S(=O)(Cc1ccccc1)NCc1ccnc(O)c1,-8.436
